# Data published in PubChem BioAssay (Tox21).
# “And” between values parts separate entries of the source, which are not always exact repeats. Identical values can stand only once. Values without a mark were called inactive. Inconclusive results are not listed. A call without a number means that no potency is given here. The source made the active and inactive calls. Unless noted, calls come from the whole dose curve; as a rule, active = well fitted curve in the direction sought with a large enough effect in the repeat runs; inconclusive = weak or mixed curves; inactive = no such curve, though single readings can be large; an effect the other way counts as inactive or inconclusive.
# Key:
# [1] = qHTS assay to identify small molecule antagonists of the constitutive androstane receptor (CAR) signaling pathway - cell viability counter screen (AID 1224837); note: nearly all actives have a fitted effect of over 45% in size
# Procedure, shortened: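 HepG2 cells stably carrying hCAR and CYP2B6-2.2kb reporter, stimulated with 50 nM CITCO and compounds at 15 concentrations for 23 h at 37 C. Viability measured by CellTiter-Fluor fluorescence.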
# [2] = target: Nuclear receptor subfamily 1 group I member 3 (Homo sapiens) (UniProt Q14994); experiment: qHTS assay to identify small molecule antagonists of the constitutive androstane receptor (CAR) signaling pathway (AID 1224838); note: nearly all actives have a fitted effect of over 40% in size
# Sequence of Nuclear receptor subfamily 1 group I member 3 (Homo sapiens) (Q14994 whole entry, looked up): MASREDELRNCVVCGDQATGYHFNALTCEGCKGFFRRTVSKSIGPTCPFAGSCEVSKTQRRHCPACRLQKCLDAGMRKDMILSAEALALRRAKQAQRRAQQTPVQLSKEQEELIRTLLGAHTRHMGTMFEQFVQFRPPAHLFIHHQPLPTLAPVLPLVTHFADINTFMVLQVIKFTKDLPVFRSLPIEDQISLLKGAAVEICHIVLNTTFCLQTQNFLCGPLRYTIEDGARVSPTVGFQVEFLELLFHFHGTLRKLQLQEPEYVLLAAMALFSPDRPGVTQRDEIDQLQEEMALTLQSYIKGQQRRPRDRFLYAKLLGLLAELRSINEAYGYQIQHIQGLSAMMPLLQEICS
# Procedure, shortened: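 HepG2 cells stably carrying hCAR and a CYP2B6-2.2kb luciferase reporter, seeded 4 hrs before compound (15 concentrations). Stimulated with 50 nM CITCO for 24 hr at 37 C. ONE-Glo luminescence read after 30 min at room temperature.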
# [3] = target: Nuclear receptor subfamily 1 group I member 3 (Homo sapiens) (UniProt Q14994); experiment: qHTS assay to identify small molecule agonists of the constitutive androstane receptor (CAR) signaling pathway (AID 1224839); note: nearly all actives have a fitted effect of over 15% in size
# Procedure, shortened: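 HepG2 cells stably expressing hCAR and a CYP2B6-2.2kb luciferase reporter were treated with compounds at 15 concentrations plus 0.75 uM PK11195 (final) for 24 h at 37 C; luminescence was read after ONE-Glo addition.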
# [4] = qHTS assay to identify small molecule antagonists of the estrogen related receptor signaling pathway with the pleiotropic PPARgamma coactivator (PGC) from Tox21 10K library - cell viability counter screen (AID 1224840; active = well fitted cell-killing curve with a large enough effect in the repeat runs, not every such curve was filed as active; note: nearly all actives have a fitted effect of over 40% in size)
# Procedure, shortened: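 PGC/ERR cells (2,000/well) plated 6 h, then compound-treated for 17.5 h at 37 C. Viability measured by CellTiter-Fluor fluorescence after 30 min at 37 C, multiplexed with the pathway assay.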
# [5] = target: Thyrotropin receptor (Homo sapiens) (UniProt P16473); experiment: qHTS assay to identify small molecule agonists of the thyroid stimulating hormone receptor (TSHR) signaling pathway (AID 1224843; calls by dose curve; note: nearly all actives have a fitted effect of over 45% in size)
# Sequence of Thyrotropin receptor (Homo sapiens) (P16473 whole entry, looked up): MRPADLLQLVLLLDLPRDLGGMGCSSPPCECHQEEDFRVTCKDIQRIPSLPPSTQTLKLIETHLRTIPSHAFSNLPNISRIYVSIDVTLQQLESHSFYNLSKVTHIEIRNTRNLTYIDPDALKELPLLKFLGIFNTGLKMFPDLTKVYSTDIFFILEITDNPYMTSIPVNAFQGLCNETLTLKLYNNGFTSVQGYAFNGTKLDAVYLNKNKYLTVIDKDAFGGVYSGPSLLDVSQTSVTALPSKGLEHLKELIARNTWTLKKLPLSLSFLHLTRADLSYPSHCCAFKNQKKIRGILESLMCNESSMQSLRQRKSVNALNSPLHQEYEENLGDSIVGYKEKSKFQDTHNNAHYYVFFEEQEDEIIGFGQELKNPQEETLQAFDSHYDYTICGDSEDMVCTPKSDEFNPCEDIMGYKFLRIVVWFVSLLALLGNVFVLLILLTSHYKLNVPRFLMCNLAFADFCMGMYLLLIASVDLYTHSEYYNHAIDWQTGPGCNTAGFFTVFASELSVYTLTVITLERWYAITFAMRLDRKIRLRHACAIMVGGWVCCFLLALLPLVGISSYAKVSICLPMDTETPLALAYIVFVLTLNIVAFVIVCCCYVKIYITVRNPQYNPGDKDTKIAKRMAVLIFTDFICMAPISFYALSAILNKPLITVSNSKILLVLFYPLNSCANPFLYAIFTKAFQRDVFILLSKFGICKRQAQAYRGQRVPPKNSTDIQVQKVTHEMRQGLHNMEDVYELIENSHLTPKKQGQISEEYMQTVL
# Procedure, shortened: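 TSHR-expressing HEK293 cells (800 per well) were exposed to compounds for 30 min at room temperature. cAMP was then detected by HTRF competition with cAMP-d2 and anti-cAMP cryptate, read after 1 h at room temperature. Fifteen concentrations, triplicate.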
# [6] = qHTS assay to identify small molecule agonists of the hypoxia (HIF-1) signaling pathway - cell viability counter screen (AID 1224844; calls by dose curve; note: nearly all actives have a fitted effect of over 50% in size)
# Procedure, shortened: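 HRE-bla ME-180 cells, 2,000/well in 0.5% dialyzed FBS medium, treated 17 h at 37C with compounds. Viability read in the same wells as the bla reporter, by CellTiter-Glo luminescence after 30 min at room temperature.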
# [7] = qHTS assay to identify small molecule agonists of H2AX (AID 1224845; active = well fitted activation curve with a large enough effect in the signal ratio in the repeat runs, not every such curve was filed as active; the % refers to the signal ratio)
# Procedure, shortened: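 Wild-type CHO-K1 cells plated overnight, then exposed 3 hr at 37C to compounds at 15 concentrations (0.76% DMSO). Lysed, then HTRF anti-pH2AX(S139)-cryptate/anti-H2AX-d2 detection after 24 hr at room temperature; emissions 665 and 620 nm.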
# [8] = qHTS assay to identify small molecule agonists of the hypoxia (HIF-1) signaling pathway (AID 1224846; active = well fitted activation curve with a large enough effect in the signal ratio in the repeat runs, not every such curve was filed as active; the % refers to the signal ratio)
# Procedure, shortened: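 HRE-bla ME-180 beta-lactamase reporter cells in medium with 0.5% dialyzed FBS, pre-incubated 5 h then exposed to compounds 17 h at 37C, 5% CO2; reporter induction read with CCF4-AM FRET substrate.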
# [9] = qHTS assay to identify small molecule agonists of H2AX - cell viability counter screen (AID 1224847; calls by dose curve; note: nearly all actives have a fitted effect of over 30% in size; note: potency is the fitted concentration of half-maximal effect)
# Procedure, shortened: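 Wild-type CHO-K1 cells (10% FBS medium) were plated overnight at 37C, exposed to compounds at 15 concentrations for 3 hr at 37C (0.76% DMSO final), and viability was read as CellTiter-Glo luminescence after 30 min at room temperature.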
# [10] = qHTS RealTime-Glo MT Cell Viability Assay in HepG2 cells - 24 hour (AID 1224867); note: nearly all actives have a fitted effect of over 50% in size
# Procedure, shortened: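 qHTS, HepG2, 600 cells/well, RealTime-Glo (NanoLuc + prosubstrate) added with cells; 5 h preincubation; DMSO compound addition; 37 C; luminescence at 0/8/16/24/32/40 h.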
# [11] = qHTS RealTime-Glo MT Cell Viability Assay in HEK293 cells - 32 hour (AID 1224868); note: nearly all actives have a fitted effect of over 50% in size; note: potency is the fitted concentration of half-maximal effect
# Procedure, shortened: (§1)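 Assay medium contained NanoLuc luciferase plus cell-permeant prosubstrate, added with HEK293 cells at 600 cells/well. After 5 h at 37 C/5% CO2 compounds were added; plates stayed at 37 C for 40 h with serial luminescence reads.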
# [12] = qHTS RealTime-Glo MT Cell Viability Assay in HepG2 cells - 40 hour (AID 1224870); note: nearly all actives have a fitted effect of over 50% in size
# Procedure, shortened: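 HepG2 cells mixed with RealTime-Glo MT reagents (NanoLuc plus cell-permeant prosubstrate) were seeded at 600 cells/well, incubated 5 h at 37 C/5% CO2, then pinned with compounds in DMSO; nonlytic luminescence tracked viability during 40 h treatment.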
# [13] = qHTS RealTime-Glo MT Cell Viability Assay in HEK293 cells - 16 hour (AID 1224872); note: nearly all actives have a fitted effect of over 50% in size; note: potency is the fitted concentration of half-maximal effect
# Procedure, shortened: as §1
# [14] = qHTS assay to identify small molecule agonists of the estrogen related receptor signaling pathway with the pleiotropic PPARgamma coactivator (PGC) from Tox21 10K library (AID 1224842); note: nearly all actives have a fitted effect of over 15% in size
# Procedure, shortened: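 PGC/ERR reporter cells (NTP line) were seeded 2,000 per well, rested 6 h at 37 C/5% CO2, then pin-dosed with compounds in DMSO for 18 h at 37 C; luciferase read by One-Glo luminescence after 30 min at room temperature.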
# [15] = qHTS assay to identify small molecule antagonists of the estrogen related receptor (ERR) signaling pathway from Tox21 library (AID 1224848); note: nearly all actives have a fitted effect of over 50% in size; note: potency is the fitted concentration of half-maximal effect
# Procedure, shortened: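 Cells: ERR line, 2,000/well; 6 h preincubation 37 C/5% CO2. Cpd in DMSO via pin tool; 18 h, 37 C. ONE-Glo, 30 min RT, luminescence.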
# [16] = qHTS assay to identify small molecule agonists of the estrogen related receptor (ERR) signaling pathway from Tox21 library (AID 1224849; calls by dose curve; note: nearly all actives have a fitted effect of over 15% in size); conditions: ERR reporter cell line, ONE-Glo luciferase, 18 h
# Procedure, shortened: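 ERR reporter cells (NTP line) pre-incubated 6 hours at 37 C, then exposed to compounds for 18 hours at 37 C. ONE-Glo luciferase luminescence was read after 30 minutes at room temperature.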
# [17] = A CellTox Green Cytotoxicity Assay to monitor cytotoxicity in HEK293 cells - 0 hour (AID 1224869); note: nearly all actives have a fitted effect of over 50% in size
# Procedure, shortened: (§2)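 HEK293 cells, 600/well, were preincubated 5 hours and then exposed to compounds at 37 C for up to 40 hours. A cell-impermeant cyanine dye staining dead-cell DNA was read by fluorescence at 0, 8, 16, 24, 32 and 40 h time points.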
# [18] = A CellTox Green Cytotoxicity Assay to monitor cytotoxicity in HEK293 cells - 40 hour (AID 1224871); note: nearly all actives have a fitted effect of over 45% in size
# Procedure, shortened: as §2
# [19] = qHTS assay to identify small molecule agonists of the constitutive androstane receptor (CAR) signaling pathway - cell viability counter screen (AID 1224836); note: nearly all actives have a fitted effect of over 45% in size
# Procedure, shortened: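 HepG2 cells stably carrying hCAR and a CYP2B6-2.2kb reporter were plated 4 h, then given compounds at 15 concentrations plus PK11195 (final 0.75 uM). After 23 h at 37 C, viability was read by CellTiter-Fluor fluorescence.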
# [20] = qHTS assay to identify small molecule antagonists of the estrogen related receptor signaling pathway with the pleiotropic PPARgamma coactivator (PGC) from Tox21 10K library (AID 1224841; call rule not given here)
# Procedure, shortened: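 PGC/ERR cell line, 2,000 cells/well, pre-incubated 6 hours at 37 C, then exposed to compounds for 18 hours at 37 C; luciferase read with One-Glo luminescence after 30 min at room temperature.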
smiles,measurement,setting,value
COc1cccc(OC)c1C(=O)O,Potency,[1],inactive
same,Potency,[2],inactive
same,Potency,[3],inactive
same,Potency,[4],inactive
same,Potency,[5],inactive
same,Potency,[6],inactive
same,Potency,[7],inactive
same,Potency,[8],inactive
same,Potency,[9],inactive
same,Potency,[10],inactive
same,Potency,[11],inactive
same,Potency,[12],inactive
same,Potency,[13],inactive
CCO[C@@H]1O[C@H](C(COCc2ccccc2)OCc2ccccc2)[C@H](OCc2ccccc2)[C@H]1O (stereo not given in full),Potency,[1],inactive
same,Potency,[3],inactive
same,Potency,[14],inactive
same,Potency,[5],inactive
same,Potency,[7],inactive
same,Potency,[15],29.8 µM (active)
same,"activity change, positive = activation",[16]; at 42.5 µM (top of the series),-48%
same,Potency,[10],inactive
same,Potency,[17],inactive
same,Potency,[12],inactive
same,Potency,[18],inactive
Cl[Si](Cl)(c1ccccc1)c1ccccc1,Potency,[19],inactive
same,Potency,[4],inactive
same,Potency,[5],inactive
same,Potency,[6],inactive
same,Potency,[7],inactive
same,Potency,[8],inactive
same,Potency,[9],inactive
same,Potency,[10],inactive
same,Potency,[11],inactive
same,Potency,[17],inactive
same,Potency,[12],inactive
Oc1ccccc1O,Potency,[19],inactive
same,Potency,[2],inactive
same,Potency,[5],inactive
same,Potency,[9],inactive
same,Potency,[10],inactive
same,Potency,[11],39.4 µM (active) and 21.9 µM (active)
same,Potency,[17],inactive
same,Potency,[12],inactive
same,Potency,[18],inactive
same,Potency,[13],55.6 µM (active) and 49 µM (active)
CC(C)(C)C1CCC(=O)CC1,Potency,[1],inactive
same,Potency,[4],inactive
same,Potency,[20],inactive
same,Potency,[14],inactive
same,Potency,[5],inactive
same,Potency,[6],inactive
same,Potency,[7],inactive
same,Potency,[8],inactive
same,Potency,[9],inactive
same,Potency,[15],inactive
same,"activity change, positive = activation",[16]; at 92.4 µM (top of the series),-0.544%
same,Potency,[10],inactive
same,Potency,[11],inactive
same,Potency,[17],inactive
same,Potency,[12],inactive
same,Potency,[18],inactive
same,Potency,[13],inactive
COCCOc1cc2cc(C(=O)NC3CCN(C(C)C)CC3)n(CC(=O)Nc3ccc(Cl)cn3)c2cn1,Potency,[1],inactive
same,Potency,[4],inactive
same,Potency,[5],inactive
same,Potency,[6],inactive
same,Potency,[7],inactive
same,Potency,[8],inactive
same,Potency,[9],inactive
same,Potency,[10],inactive
same,Potency,[11],inactive
same,Potency,[17],inactive
same,Potency,[12],inactive
same,Potency,[18],inactive
Cc1ccc(C(=O)O)cc1,Potency,[2],inactive
same,Potency,[3],inactive
same,Potency,[4],inactive
same,Potency,[20],inactive
same,Potency,[5],inactive
same,Potency,[6],inactive
same,Potency,[7],inactive
same,Potency,[8],inactive
same,Potency,[9],inactive
same,Potency,[15],inactive
same,"activity change, positive = activation",[16]; at 92.4 µM (top of the series),-0.305%
same,Potency,[10],inactive
same,Potency,[11],inactive
same,Potency,[17],inactive
same,Potency,[12],inactive
same,Potency,[18],inactive
same,Potency,[13],inactive
O=C(/C=C/c1ccc(O)c(O)c1)O[C@@H](C(=O)O)[C@@H](OC(=O)/C=C/c1ccc(O)c(O)c1)C(=O)O,Potency,[2],inactive
same,Potency,[3],inactive
same,Potency,[4],inactive
same,Potency,[6],inactive
same,Potency,[8],inactive
same,Potency,[9],inactive
same,Potency,[10],inactive
same,Potency,[11],inactive
same,Potency,[18],inactive
same,Potency,[13],inactive
Cc1cccc(C)c1NC(=O)c1ccc(N)cc1,Potency,[4],inactive
same,Potency,[20],inactive
same,Potency,[5],inactive
same,Potency,[6],inactive
same,Potency,[7],inactive
same,Potency,[8],inactive
same,Potency,[9],inactive
same,Potency,[15],inactive
same,"activity change, positive = activation",[16]; at 42.5 µM (top of the series),5.09%
same,Potency,[10],inactive
same,Potency,[11],inactive
same,Potency,[17],inactive
same,Potency,[12],inactive
same,Potency,[18],inactive
same,Potency,[13],inactive
COC(=O)c1ccccc1C,Potency,[4],inactive
same,Potency,[20],inactive
same,Potency,[5],inactive
same,Potency,[6],inactive
same,Potency,[7],inactive
same,Potency,[8],inactive
same,Potency,[9],inactive
same,Potency,[15],inactive
same,"activity change, positive = activation",[16]; at 92.4 µM (top of the series),3.57%
same,Potency,[10],inactive
same,Potency,[11],inactive
same,Potency,[17],inactive
same,Potency,[12],inactive
same,Potency,[18],inactive
same,Potency,[13],inactive
Oc1cc(Cl)cc(Cl)c1Cl,Potency,[2],inactive
same,Potency,[3],inactive
same,Potency,[5],inactive
same,Potency,[6],inactive
same,Potency,[7],inactive
same,Potency,[8],inactive
same,Potency,[9],51.7 µM (active)
same,Potency,[10],inactive
same,Potency,[17],inactive
